Assay results published in the supplement of paper PMC11732987, “Enantioselective OTUD7B fragment discovery through chemoproteomics screening and high-throughput optimisation” (Communications Chemistry, 2025).

What was measured:
Assay in all cases: log2 ratio of Biotin-Ahx-Ub-VS probe labelling (fragment/DMSO); higher = less target engagement (more negative = stronger competition), active = hit call of the paper (q ≤ 0.05, log2 ratio ≤ -1)
Settings in all cases: compound concentration: 200 uM; treatment time: 3 h
USP34 = USP34 (UniProt Q70CQ2)
Outline: (§1)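 HEK293T lysate, 495 µg per sample in Tris/CHAPS/IGEPAL buffer with protease inhibitors, was treated in triplicate with fragment at 200 µM or vehicle for 3 h and then with Biotin-Ahx-Ub-VS at 0.5 µM final for 1 h. Labelled DUBs were NeutrAvidin-enriched, digested with LysC and trypsin, and run by diaPASEF LC-MS/MS. Spectronaut label-free quantities were global-median-normalised, and values are average log2 fragment/vehicle ratios by unpaired t-test on proteins with ≥2 unique peptides.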

USP36 = target: T1, USP36 (UniProt Q9P275)
T1 sequence (whole entry): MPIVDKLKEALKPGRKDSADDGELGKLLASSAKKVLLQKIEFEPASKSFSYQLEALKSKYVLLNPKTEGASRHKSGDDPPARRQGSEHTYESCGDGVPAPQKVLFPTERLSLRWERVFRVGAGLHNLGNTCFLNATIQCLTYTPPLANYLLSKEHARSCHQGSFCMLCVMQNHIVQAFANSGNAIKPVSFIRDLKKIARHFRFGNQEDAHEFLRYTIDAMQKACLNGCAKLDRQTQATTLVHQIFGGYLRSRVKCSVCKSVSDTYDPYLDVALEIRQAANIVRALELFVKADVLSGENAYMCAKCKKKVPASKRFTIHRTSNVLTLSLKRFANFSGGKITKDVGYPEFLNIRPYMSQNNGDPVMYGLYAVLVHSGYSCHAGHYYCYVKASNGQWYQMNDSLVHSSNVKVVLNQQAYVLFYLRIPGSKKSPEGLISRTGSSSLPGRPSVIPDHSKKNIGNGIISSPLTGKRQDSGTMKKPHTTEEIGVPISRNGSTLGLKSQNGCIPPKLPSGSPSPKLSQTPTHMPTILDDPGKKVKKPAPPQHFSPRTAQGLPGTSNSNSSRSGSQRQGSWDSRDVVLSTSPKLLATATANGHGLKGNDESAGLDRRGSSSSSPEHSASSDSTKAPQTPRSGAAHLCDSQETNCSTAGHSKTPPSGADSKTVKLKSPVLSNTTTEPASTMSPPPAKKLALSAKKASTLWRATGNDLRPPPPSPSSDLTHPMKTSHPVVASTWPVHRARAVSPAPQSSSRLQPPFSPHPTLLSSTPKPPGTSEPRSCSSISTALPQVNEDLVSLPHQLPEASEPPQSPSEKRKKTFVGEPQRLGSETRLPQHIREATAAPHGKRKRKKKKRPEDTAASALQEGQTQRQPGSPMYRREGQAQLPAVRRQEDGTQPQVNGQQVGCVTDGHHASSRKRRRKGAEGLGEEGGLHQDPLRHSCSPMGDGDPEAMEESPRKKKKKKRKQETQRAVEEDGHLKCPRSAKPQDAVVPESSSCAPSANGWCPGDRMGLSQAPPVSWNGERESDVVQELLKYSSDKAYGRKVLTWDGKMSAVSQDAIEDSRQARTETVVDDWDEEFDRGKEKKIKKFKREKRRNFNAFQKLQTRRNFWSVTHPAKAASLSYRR
Outline: as §1

USP38 = target: T2, USP38 (UniProt Q8NB14)
T2 sequence (whole entry): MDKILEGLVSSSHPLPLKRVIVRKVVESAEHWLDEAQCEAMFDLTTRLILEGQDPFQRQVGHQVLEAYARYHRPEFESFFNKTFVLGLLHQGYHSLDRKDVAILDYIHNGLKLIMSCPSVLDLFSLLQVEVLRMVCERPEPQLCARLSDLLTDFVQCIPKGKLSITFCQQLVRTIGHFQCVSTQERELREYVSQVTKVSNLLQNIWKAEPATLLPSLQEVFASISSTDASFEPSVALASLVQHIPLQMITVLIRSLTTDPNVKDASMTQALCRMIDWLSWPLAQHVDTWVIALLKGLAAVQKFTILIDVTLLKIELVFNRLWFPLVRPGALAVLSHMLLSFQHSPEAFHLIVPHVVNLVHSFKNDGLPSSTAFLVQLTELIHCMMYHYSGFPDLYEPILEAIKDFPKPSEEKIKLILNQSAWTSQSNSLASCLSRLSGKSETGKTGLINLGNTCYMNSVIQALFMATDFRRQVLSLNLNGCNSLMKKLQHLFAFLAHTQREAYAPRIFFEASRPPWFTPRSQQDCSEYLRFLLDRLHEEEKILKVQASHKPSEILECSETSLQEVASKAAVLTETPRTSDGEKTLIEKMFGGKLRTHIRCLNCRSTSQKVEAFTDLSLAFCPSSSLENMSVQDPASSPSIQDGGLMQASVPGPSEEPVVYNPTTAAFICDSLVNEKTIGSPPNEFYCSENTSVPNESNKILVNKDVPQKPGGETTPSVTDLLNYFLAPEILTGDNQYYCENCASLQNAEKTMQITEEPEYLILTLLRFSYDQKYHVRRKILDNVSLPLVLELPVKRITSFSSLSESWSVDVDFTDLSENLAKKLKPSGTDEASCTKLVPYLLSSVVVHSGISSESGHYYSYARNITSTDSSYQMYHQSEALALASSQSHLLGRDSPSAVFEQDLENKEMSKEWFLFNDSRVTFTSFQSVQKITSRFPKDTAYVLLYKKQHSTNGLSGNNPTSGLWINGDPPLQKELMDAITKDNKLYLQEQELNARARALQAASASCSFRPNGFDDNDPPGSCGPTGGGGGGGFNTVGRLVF
Outline: as §1

USP39 = target: T3, USP39 (UniProt Q53GS9)
T3 sequence (whole entry): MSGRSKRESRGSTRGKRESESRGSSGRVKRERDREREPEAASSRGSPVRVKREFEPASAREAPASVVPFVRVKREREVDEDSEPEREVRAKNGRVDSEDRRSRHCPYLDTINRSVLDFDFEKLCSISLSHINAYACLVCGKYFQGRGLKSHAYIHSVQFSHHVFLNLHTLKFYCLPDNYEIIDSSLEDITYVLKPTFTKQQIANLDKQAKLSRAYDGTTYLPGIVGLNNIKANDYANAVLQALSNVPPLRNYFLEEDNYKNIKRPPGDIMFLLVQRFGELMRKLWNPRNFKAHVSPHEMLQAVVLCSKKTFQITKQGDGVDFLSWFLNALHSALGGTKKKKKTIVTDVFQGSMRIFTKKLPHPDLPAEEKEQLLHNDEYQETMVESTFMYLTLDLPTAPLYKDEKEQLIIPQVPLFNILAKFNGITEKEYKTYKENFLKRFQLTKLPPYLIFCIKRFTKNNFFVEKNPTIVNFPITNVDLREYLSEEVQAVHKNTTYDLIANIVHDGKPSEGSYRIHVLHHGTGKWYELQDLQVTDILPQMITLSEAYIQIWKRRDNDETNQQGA
Outline: as §1

USP4 = target: T4, USP4 (UniProt Q13107)
T4 sequence (whole entry): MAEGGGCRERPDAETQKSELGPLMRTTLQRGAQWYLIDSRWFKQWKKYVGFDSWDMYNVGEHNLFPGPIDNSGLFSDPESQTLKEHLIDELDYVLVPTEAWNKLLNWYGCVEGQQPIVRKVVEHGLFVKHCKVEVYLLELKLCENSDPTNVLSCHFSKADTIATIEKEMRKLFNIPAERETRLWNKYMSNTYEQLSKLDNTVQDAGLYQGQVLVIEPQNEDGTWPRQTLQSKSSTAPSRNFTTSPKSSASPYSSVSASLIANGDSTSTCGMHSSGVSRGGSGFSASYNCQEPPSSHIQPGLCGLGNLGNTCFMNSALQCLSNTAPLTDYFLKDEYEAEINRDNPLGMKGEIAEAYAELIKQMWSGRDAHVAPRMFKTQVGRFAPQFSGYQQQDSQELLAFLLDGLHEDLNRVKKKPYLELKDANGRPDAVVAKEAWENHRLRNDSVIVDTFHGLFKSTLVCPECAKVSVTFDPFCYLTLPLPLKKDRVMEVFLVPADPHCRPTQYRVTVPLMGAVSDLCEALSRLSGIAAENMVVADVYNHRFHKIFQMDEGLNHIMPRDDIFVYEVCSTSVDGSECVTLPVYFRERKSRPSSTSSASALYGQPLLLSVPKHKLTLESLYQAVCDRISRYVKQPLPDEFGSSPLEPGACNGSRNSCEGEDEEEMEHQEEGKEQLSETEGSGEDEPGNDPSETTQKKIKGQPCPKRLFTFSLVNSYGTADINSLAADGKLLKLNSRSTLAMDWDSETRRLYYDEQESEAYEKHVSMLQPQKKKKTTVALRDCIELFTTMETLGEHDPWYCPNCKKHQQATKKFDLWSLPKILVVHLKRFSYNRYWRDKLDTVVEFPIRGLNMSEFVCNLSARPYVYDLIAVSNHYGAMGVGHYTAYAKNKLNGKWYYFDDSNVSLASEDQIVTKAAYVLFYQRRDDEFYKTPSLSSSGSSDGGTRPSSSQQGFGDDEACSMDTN
Outline: as §1

Measured: log2 ratio of Biotin-Ahx-Ub-VS probe labelling

Sequence of USP34 (Q70CQ2 whole entry, the tested form may be a part): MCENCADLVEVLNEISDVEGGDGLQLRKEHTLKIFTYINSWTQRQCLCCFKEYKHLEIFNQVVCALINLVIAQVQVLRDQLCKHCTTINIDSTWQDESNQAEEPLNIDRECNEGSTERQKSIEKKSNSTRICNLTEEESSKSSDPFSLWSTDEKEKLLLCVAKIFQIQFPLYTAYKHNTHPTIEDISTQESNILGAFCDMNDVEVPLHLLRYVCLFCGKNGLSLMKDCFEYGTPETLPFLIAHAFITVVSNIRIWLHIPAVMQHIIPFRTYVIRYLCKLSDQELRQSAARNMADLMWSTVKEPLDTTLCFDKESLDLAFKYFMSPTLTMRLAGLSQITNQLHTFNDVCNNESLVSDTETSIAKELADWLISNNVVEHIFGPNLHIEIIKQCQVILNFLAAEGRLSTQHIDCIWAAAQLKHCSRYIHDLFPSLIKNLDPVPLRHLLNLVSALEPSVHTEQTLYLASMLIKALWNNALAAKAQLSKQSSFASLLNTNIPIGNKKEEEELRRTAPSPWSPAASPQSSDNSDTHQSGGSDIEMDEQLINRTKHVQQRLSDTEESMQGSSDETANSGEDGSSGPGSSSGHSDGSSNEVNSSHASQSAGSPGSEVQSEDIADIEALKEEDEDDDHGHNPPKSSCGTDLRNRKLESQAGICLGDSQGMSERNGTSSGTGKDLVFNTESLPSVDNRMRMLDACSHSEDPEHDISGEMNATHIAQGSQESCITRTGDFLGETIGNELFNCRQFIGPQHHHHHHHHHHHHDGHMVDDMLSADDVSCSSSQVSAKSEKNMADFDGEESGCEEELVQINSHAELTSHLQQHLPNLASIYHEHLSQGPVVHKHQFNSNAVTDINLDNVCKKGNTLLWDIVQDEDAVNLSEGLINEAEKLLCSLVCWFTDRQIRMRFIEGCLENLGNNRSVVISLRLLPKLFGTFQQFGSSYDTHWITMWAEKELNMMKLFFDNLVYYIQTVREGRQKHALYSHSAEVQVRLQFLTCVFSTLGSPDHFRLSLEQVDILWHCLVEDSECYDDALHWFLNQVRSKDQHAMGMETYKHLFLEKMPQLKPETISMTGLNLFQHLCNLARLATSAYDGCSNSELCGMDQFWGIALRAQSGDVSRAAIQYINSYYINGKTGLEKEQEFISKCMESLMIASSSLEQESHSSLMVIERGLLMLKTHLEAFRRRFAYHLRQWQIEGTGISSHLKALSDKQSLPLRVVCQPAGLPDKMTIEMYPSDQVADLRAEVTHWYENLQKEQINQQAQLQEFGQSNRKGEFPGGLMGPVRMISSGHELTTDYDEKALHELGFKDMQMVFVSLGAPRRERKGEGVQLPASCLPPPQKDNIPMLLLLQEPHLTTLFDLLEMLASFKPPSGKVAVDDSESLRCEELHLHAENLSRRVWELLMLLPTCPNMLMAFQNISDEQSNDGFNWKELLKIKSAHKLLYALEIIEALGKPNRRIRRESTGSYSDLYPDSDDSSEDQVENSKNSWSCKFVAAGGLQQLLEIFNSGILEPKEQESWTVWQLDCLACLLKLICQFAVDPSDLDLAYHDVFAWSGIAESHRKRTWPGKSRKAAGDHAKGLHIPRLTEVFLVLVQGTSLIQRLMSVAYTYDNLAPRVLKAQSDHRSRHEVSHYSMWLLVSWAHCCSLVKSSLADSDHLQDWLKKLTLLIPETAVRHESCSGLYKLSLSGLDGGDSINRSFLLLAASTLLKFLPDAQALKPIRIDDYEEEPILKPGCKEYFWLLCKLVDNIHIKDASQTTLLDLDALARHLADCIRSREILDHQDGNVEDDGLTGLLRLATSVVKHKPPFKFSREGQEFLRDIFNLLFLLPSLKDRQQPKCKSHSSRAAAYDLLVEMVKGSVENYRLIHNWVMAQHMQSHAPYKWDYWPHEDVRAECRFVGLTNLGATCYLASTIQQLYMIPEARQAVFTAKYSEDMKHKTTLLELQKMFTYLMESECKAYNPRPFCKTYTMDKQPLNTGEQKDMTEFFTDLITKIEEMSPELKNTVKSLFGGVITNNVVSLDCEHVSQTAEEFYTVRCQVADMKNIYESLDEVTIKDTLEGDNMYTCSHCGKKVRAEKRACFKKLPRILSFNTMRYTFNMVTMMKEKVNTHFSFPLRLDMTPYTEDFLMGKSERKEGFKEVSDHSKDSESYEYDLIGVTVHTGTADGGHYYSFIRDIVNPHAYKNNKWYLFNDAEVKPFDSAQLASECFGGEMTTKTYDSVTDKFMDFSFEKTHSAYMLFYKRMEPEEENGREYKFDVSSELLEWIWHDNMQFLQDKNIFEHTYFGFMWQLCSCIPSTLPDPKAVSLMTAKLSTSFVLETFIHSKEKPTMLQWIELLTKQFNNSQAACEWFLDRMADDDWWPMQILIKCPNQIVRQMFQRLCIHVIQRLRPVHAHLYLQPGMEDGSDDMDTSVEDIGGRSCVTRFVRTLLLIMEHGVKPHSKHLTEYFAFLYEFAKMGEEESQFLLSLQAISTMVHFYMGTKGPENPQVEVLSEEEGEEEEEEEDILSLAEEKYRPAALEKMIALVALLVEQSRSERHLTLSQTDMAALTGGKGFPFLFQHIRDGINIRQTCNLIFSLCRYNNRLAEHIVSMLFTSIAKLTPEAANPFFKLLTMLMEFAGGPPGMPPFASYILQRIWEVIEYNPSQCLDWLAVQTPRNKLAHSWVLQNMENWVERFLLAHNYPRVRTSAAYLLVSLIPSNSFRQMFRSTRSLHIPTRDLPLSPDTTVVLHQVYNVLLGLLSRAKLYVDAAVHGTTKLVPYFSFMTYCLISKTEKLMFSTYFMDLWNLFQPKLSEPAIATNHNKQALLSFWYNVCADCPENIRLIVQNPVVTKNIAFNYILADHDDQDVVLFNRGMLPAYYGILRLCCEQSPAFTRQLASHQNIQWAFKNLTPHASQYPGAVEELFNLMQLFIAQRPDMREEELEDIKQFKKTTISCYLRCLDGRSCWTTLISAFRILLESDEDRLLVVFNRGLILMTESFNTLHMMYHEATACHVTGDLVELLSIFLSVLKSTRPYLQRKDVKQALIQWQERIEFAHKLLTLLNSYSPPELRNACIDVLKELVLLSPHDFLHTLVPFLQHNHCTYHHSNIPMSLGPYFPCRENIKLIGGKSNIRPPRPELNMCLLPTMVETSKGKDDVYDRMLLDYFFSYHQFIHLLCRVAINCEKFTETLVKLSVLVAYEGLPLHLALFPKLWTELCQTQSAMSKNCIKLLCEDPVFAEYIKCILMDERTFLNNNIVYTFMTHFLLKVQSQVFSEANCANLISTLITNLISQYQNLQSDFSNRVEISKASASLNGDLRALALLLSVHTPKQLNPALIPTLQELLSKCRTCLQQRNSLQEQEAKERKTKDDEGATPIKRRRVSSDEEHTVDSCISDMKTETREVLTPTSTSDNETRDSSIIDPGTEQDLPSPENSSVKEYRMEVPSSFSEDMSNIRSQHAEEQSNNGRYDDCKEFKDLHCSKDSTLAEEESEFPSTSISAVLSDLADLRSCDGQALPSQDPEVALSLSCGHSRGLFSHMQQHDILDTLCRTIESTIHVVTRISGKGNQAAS

O=C(CCl)Nc1cc(Cl)ccc1C(=O)O
inactive: USP34 0.243 | USP36 0.209 | USP38 0.105 | USP39 0.562 | USP4 0.12
